D2 antag: D2 dopamine receptor (human) antagonism | P14416 | HEK293 TREx D2 cells, calcium flux, dopamine EC80 | actives 2% (n = 340,000) | inhibition, % at 10 µM; in the data active = inhibition above about 30%; inactive = below that, where a call was filed; note: 0% is about no effect
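Antagonism is scored as inhibition of an EC80 dopamine-evoked calcium signal in a force-coupled, tetracycline-inducible HEK293 T-REx D2 line, with compound present 180 s before agonist.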
D2 PAM-1: human D2 receptor positive allosteric modulation; DiscoveRx D2 beta-arrestin cells, luminescence, 90 min; 100% = 57 uM dopamine signal; potentiation, % (test concentration not listed); actives 0.23% (n = 360,000); in the data active = potentiation above about 50%; inconclusive = mostly about 30% to 49%
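D2 cells co-treated with compound plus 50 nM dopamine (EC20) for 90 min at 37 deg C to detect potentiation. Beta-arrestin recruitment was read as enzyme-fragment luminescence after 1 h at ambient temperature. Full response was set by 57 uM dopamine.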
D2 ag-1: D2 dopamine receptor (human) agonism | activation, % at 2 µM | actives 0.53% (n = 340,000) | AID 485358 | HEK293 T-REx D2 cells, calcium flux agonist mode | P14416;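 active = activation over 3 SD above normal in the single-dose calcium agonist read, cut at about 30% in these data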; note: 0% is about no effect
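Tetracycline-induced HEK293 Trex cells with D2 receptor force-coupled to calcium signaling, plated overnight at 30 C and loaded with no-wash calcium dye. Calcium flux read kinetically for 180 s after compound addition; responses flag agonists.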
D2 PAM-2: positive allosteric modulators of human D2 dopamine receptor | P14416 | HEK293 T-REx D2, calcium flux, EC20 dopamine potentiation | potentiation, % at 10 µM | actives 0.34% (n = 340,000) | AID 485347;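 active = potentiation over 3 SD above the plate norm, cut at about 30% in these data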; note: 0% is about no effect
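Cells plated with tetracycline inducer and held overnight at 30 C; calcium dye loaded 30–90 min at room temperature; baseline taken, compound added and read 180 s; EC20 dopamine then added and read 180 s.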
D2 ag-2: human D2 receptor agonism in beta-arrestin assay; activation, % (concentration not given with the values); AID 624465; DiscoveRx PathHunter D2 beta-arrestin, luminescence, 90 min; 100% = 57 uM dopamine signal; actives 0.084% (n = 360,000); in the data active = activation above about 40%; inconclusive = between about 15% and that limit
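DiscoveRx PathHunter D2 beta-arrestin cells (2,100/well) attached overnight, then compound-stimulated 90 min at 37 C in HBSS/10 mM HEPES/0.1% Tween-20 buffer; beta-galactosidase complementation read by luminescence after 1 h at ambient temperature. Dopamine 57 uM final (EC100) as control.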
D3 arrestin ag: D3 receptor agonism confirmed, beta-arrestin readout; actives 4% (n = 2,300); Potency, µM (titrated, usually from 76.9 µM), for inactives: at the top dose activation, usual class: activators; DiscoveRx D3 beta-arrestin cells, luminescence, 90 min; shares compounds with D2 ag-1; AID 720506;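 note: potency is the fitted concentration of half-maximal effect; 100% = dopamine control response; nearly all actives have a fitted effect of over 70% in size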
Target sequence (P35462 whole entry, looked up): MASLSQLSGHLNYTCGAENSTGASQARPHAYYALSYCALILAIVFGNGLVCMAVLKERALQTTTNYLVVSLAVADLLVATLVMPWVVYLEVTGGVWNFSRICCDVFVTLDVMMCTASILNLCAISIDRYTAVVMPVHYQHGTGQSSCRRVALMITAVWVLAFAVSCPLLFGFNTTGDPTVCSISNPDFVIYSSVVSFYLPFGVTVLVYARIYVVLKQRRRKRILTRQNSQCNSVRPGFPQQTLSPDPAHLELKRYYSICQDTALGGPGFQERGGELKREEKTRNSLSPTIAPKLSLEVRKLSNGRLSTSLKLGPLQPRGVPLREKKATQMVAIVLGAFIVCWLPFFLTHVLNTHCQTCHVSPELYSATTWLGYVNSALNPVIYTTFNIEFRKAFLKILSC
D2 ag-3: counter-screen for D3 agonists: human D2 dopamine receptor agonism; AID 720507; DiscoveRx PathHunter D2 beta-arrestin, luminescence, 90 min; response scale: percent relative to full dopamine signal; actives 5.9% (n = 2,300); Potency, µM (top dose mostly 76.9 µM), for inactives: at the top dose activation, usual class: activators; shares compounds with D2 ag-1; note: potency is the fitted concentration of half-maximal effect; % of control where 0% means no effect; nearly all actives have a fitted effect of over 70% in size
Numbers without * were called inactive; u = inconclusive; x = not tested or not shown. Most compounds without a hit are left out; they make up all but 2.4% or so of the library. Unless noted, calls come from the whole dose curve; as a rule, active = well fitted activation curve with a large enough effect; inconclusive = small, poorly fitted or top-dose-only effect; inactive = flat fitted curve, though single readings scatter.

SMILES | D2 antag | D2 PAM-1 | D2 ag-1 | D2 PAM-2 | D2 ag-2 | D3 arrestin ag | D2 ag-3
COc1ccc(CN2C(=O)C(C)N(C(=O)c3c(F)cccc3F)c3ccccc32)cc1 (stereo unspecified) | 23 | -6 | 0 | 2 | -1 | 7% | -4%
CCCC(c1nnnn1CCOC)N1CCN(Cc2ccccc2)CC1 (stereo unspecified) | -17 | -7 | 33* | -8 | 1 | -11% | 4%
CCc1cccc(NC(=O)c2cc3c(=O)oc4ccc(C)cc4c3s2)c1 | x | x | 1 | 1 | x | x | x
Cc1ccc(CNC(=O)C2CCN(S(=O)(=O)c3cc(-c4noc(C)n4)ccc3C)CC2)cc1 | x | x | 0 | 8 | x | x | x
Cc1cccc(-c2nc(SCC(=O)NCC3CCCO3)c3c(=O)n(C)c(=O)n(C)c3n2)c1 (stereo unspecified) | x | x | 0 | 0 | x | x | x
O=C(NCc1ccc2c(c1)OCO2)C1CCCN1C(=O)Nc1ccccc1 (stereo unspecified) | 66* | -15 | 0 | -6 | -1 | -11% | -2%
COc1ccc2c(c1)c1c(c(=O)n(Cc3ccccc3)c(=O)n1CC(=O)NCc1ccccc1Cl)n2C | x | x | 0 | 16 | x | x | x
COCCNC(=O)c1c[nH]c2ccc(S(=O)(=O)N3CCc4ccccc43)cc2c1=O | -4 | 17 | -1 | 8 | -1 | x | x
Cc1cccc(NC(=O)CSc2nccn2Cc2ccc(F)cc2)c1C | x | x | 0 | 2 | x | x | x
CCOC(=O)C1CCN(Cc2cccc(Oc3ccc(Cl)cc3)c2)CC1 | 72* | 17 | 62* | -27 | u | u | 40µM*
Brc1ccc(CN2CCN(c3ccccn3)CC2)s1 | 69* | u | 70* | -12 | 70* | u | 3.5µM*
COC(=O)C1CCN(Cc2ccc(C)cc2)CC1 | 69* | 15 | 75* | -23 | u | 3% | u
OC(COc1ccc(CNCc2cccnc2)cc1)CN1CCc2ccccc2C1 (stereo unspecified) | 49* | -8 | 54* | -21 | 1 | 4% | 7%
COc1cc(NC(=O)C2CCCN(c3ncnc4c3nc3n4CCCCC3)C2)cc(OC)c1OC (stereo unspecified) | -10 | 18 | 39* | -3 | 4 | 5% | -3%
Cc1cc(C)c2c(=O)n(CC(=O)NCCCN3CCN(c4ccccc4F)CC3)sc2n1 | 53* | -16 | 83* | -36 | 0 | -13% | 0%
c1ccc(OCCN2CCN(Cc3nc(-c4ccc5c(c4)OCO5)no3)CC2)cc1 | 69* | -3 | 64* | -12 | 6 | u | u
CCCCN(C)CCCNC(=O)CC1Oc2ccccc2NC1=O (stereo unspecified) | 62* | 26 | 85* | -25 | 1 | u | u
COc1ccccc1CNC(=O)Cc1ccc(C)cc1 | -19 | -6 | 0 | -2 | 2 | x | x
Cc1cc(C)n2nc(CCc3nc4nc(C)cc(C)n4n3)nc2n1 | 6 | x | -1 | 2 | x | x | x
COc1ccc(N(CC(=O)NCCOc2ccccc2)S(=O)(=O)c2ccc(C)cc2)cc1 | -9 | -11 | 26 | -4 | 0 | -1% | 14%
CCCCCCN(C(=O)CCCCCN1C(=O)NC(c2ccc(-c3ccccc3)cc2)C(C(=O)OCc2ccccc2)=C1C)C(C(=O)NCCCC)C1CCCCC1 (stereo unspecified) | 23 | x | 0 | 3 | x | x | x
Cc1ccc(N2C(=O)CS(=O)(=O)C23C(=O)N(Cc2ccccc2C)c2ccccc23)cc1Cl (stereo unspecified) | x | x | 1 | -17 | x | x | x
O=C(O)c1ccc2nc(-c3cc4cc(Cl)ccc4oc3=O)[nH]c2c1 | x | x | 0 | -13 | x | x | x
COC(=O)c1scc(-c2ccc(C)cc2)c1S(=O)(=O)N1CCN(c2cccc(OC)c2)CC1 | x | x | 0 | -5 | x | x | x
CCc1ccc(-n2c(N3CCN(c4cccc(C)c4C)CC3)nc3ccccc3c2=O)cc1 | x | x | 0 | 11 | x | x | x
SMILES | D2 antag | D2 PAM-1 | D2 ag-1 | D2 PAM-2 | D2 ag-2 | D3 arrestin ag | D2 ag-3
COc1ccc2oc(=O)c(C(=O)N3c4ccccc4CC3C)cc2c1 (stereo unspecified) | x | 6 | x | x | 11 | -3% | 10%
O=C(/C=C/c1ccco1)Nc1ccc(Cl)c(-c2nc3cc(Cl)ccc3o2)c1 | x | x | 0 | -5 | x | x | x
COc1ccc2c(c1)CC(N1CCN(C)CC1)c1cc(OC)ccc1S2 (stereo unspecified) | x | -23 | x | x | -6 | x | x
Cc1occc1-c1nnc(SCC(=O)Nc2nc3ccccc3s2)o1 | -19 | -2 | 45* | -22 | 6 | -4% | -2%
CCCn1cc(SCC(=O)NC2CCCC2)c2ccccc21 | -16 | -14 | -1 | 1 | -8 | -18% | -1%
COc1cc(NS(=O)(=O)c2ccc(-c3cc(C)no3)cc2)cc(OC)c1 | x | x | 0 | 5 | x | x | x
O=C(/C=C/c1ccco1)Nc1sc2c(c1C(=O)O)CCC2 | -5 | -8 | -1 | -4 | -2 | x | x
CCC(=O)NC1=C(NC(C)c2ccccc2)C(=O)c2ccccc2C1=O (stereo unspecified) | -15 | u | 0 | 3 | 6 | x | x
O=C(c1ccc(Br)o1)N1CC=C(c2ccccc2)CC1 | x | -13 | x | x | 2 | x | x
COc1ccc(OC)c(NC(=O)c2c(C)oc3ncnc(N4CCOCC4)c23)c1 | x | x | 0 | 7 | x | x | x
CC(=O)c1ccc(OCC(O)CN2CCc3ccccc3C2)cc1 (stereo unspecified) | 0 | -17 | 43* | -42 | 1 | -11% | -4%
CCOC(=O)c1c(NC(=O)C(C)Sc2cccc[n+]2[O-])sc2c1CCN(Cc1ccccc1)C2 (stereo unspecified) | -6 | -16 | 42* | 14 | -5 | -3% | -7%
COc1ccccc1NC(=O)c1cccc(S(=O)(=O)N2CCN(Cc3ccccc3)CC2)c1 | 10 | -67 | 0 | 1 | -2 | x | x
CCN1CCCC1CNC(=O)c1cc(S(N)(=O)=O)ccc1OC (stereo unspecified) | x | -33 | x | x | -6 | x | x
COc1cc(OC)cc(-n2c(=O)c3ccccc3n(CC(=O)NCCc3ccc(OC)c(OC)c3)c2=O)c1 | x | x | -1 | -8 | x | x | x
Cc1ccc(NC(=O)Cn2nc(C(F)(F)F)c3c2CCC3)cc1C | x | x | -1 | 4 | x | x | x
Cc1cc(C)cc(NC(c2cccc(Cl)c2)c2nnc(-c3ccccc3)o2)c1 (stereo unspecified) | x | x | -1 | 4 | x | x | x
O=C(CN1CCCCC1)Nc1ccc(S(=O)(=O)N2CCCCCC2)cc1 | -10 | -12 | -1 | -5 | -2 | x | x
Cc1ccc(O)c(C(=O)c2cnc3c(c2)c(C)nn3C)c1 | 1 | -5 | 0 | -11 | -1 | x | x

Compound activity from PubChem BioAssay.
